# Results from PubChem BioAssay.
# Calls of active or inactive are those of the source. Unless noted, how the calls were made is not given here.
# Legend:
# [1] = compounds altering circadian rhythm period length – cell-based, LOPAC library, luminescence reporter (AID 2774); conditions: circadian reporter cells, at 7 µM, actives lie on both sides;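 further: values are relative to mean of DMSO wells on each plate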
# [2] = test system: Hepatitis C virus NS3 helicase; assay: blockers of NS3h binding to ssDNA – biochemical, fluorescence polarization, LOPAC1280 library, primary screen (AID 687035; in the data active means inhibition above about 37%); conditions: Purified HCV NS3 helicase, Cy5-dT15 ssDNA binding fluorescence polarization; stronger effect = higher value; concentration not given here
# [3] = compounds altering Cy5-DNA-NS3h complex signal – biochemical, LOPAC1280, artefact control for HCV NS3 helicase inhibitor project (AID 687037); conditions: Cy5-DNA-NS3h complex fluorescence interference counterscreen
# [4] = viability loss with induced miR-34 in A549 – imaging, A549 dox-inducible miR-34, nuclei and caspase counts, primary screen (AID 1347080;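 active means compounds whose cell count with miR-34 switched on is under 0.7 times the count with it off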); conditions: A549 miR-34 inducible, Hoechst nuclei count, 48 h
# [5] = blockers of cellular phospholipid synthesis – cell-based, LOPAC library, screen 4, primary screen (AID 1347384); conditions: animal cells, phospholipid biosynthesis inhibition screen; at 10 µM
# [6] = galactose survival enhancers in mitochondrial complex I cybrids – cell-based, galactose medium, ATP luminescence, primary screen (AID 1645843;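 active means z-score of at least 1.8 in each of two replicates, scored against plate mean and spread of sample wells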;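 further: positive z means more ATP and so rescue of galactose-driven cybrid death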); conditions: complex I mutant cybrid cells, 72 h, stronger effect = higher value
# [7] = MELAS cybrid and Rieske KO viability enhancers – cell-based, MELAS cybrids, Rieske KO mouse fibroblasts, CellTiter-Glo, primary screen (AID 1508586;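 active means mean z-score across replicates of 1.96 or higher in either the MELAS or the Rieske mutant cell line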;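 further: z relative to plate mean and SD of compound and empty wells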); conditions: low glucose
# [8] = stronger effect = lower value, cell number ratio, induced over uninduced
# [9] = measured here: relative caspase fold change +Dox/-Dox
# [10] = measured here: total cells with miR-34 induction, stronger effect = lower value
# [11] = measured here: total cells without miR-34 induction
Compound,period change [1],inhibition [2],fluorescence ratio (interference) [3],"fold change [4, 8]","fold change [4, 9]","cell count [4, 10]","cell count [4, 11]",outcome [5],z-score [6],"z-score ([7]; MELAS cybrid survival, CellTiter-Glo 48 h, stronger effect = higher value)","z-score ([7]; Rieske KO mouse fibroblast survival, CellTiter-Glo 72 h)"
C=CC[C@H](N)C(=O)O,-0.185 h (inactive),-3% (inactive),1 (inactive),0.944 (inactive),0.719,9830,10400,inactive,0.62 (inactive),–,–
NC(C(=O)N[C@@H]1C(=O)N2C(C(=O)O)=C(Cl)CS[C@H]12)c1ccccc1 (stereo not given in full),0.03 h (inactive),0% (inactive),1 (inactive),1.02 (inactive),2.15,10500,10300,inactive,0.38 (inactive),–,–
CCCCOC(=O)NS(=O)(=O)c1sc(CC(C)C)cc1-c1ccc(Cn2c(CC)nc3c(C)cc(C)nc32)cc1,-0.005 h (inactive),-1% (inactive),1 (inactive),0.772 (inactive),0.69,4700,6080,inactive,-1.28 (inactive),–,–
COC(=O)C(C)(N)Cc1ccc(O)cc1 (stereo not given),-0.015 h (inactive),-3% (inactive),1 (inactive),1.04 (inactive),1.45,10900,10400,inactive,0.39 (inactive),–,–
Nc1nc(OCC2CCCCC2)c2[nH]cnc2n1,–,-2% (inactive),1 (inactive),1.47 (inactive),1.19,7330,4990,inactive,-0.68 (inactive),–,–
Cc1cc2c(cc1Cl)N(C(=O)Nc1ccnc3ccccc13)CC2,–,-1% (inactive),0.9 (inactive),1.12 (inactive),1.03,10500,9390,inactive,-0.09 (inactive),–,–
O=c1cc(-c2ccccc2F)[nH]c2cc3c(cc12)OCO3,–,-7% (inactive),0.9 (inactive),1.11 (inactive),0.744,1710,1540,inactive,-0.62 (inactive),–,–
COc1ccc(CCn2nnnc2C2(c3ccc(C)cc3)CC2)cc1,–,-4% (inactive),1.1 (inactive),1.09 (inactive),0.893,8770,8010,inactive,-0.23 (inactive),–,–
CN(CC[C@@H](Oc1ccc(C(F)(F)F)cc1)c1ccccc1)CC(=O)O,–,-2% (inactive),0.9 (inactive),1.05 (inactive),2.04,10800,10300,inactive,0.395 (inactive),–,–
c1ccc2c(c1)CCC[C@H]2Nc1nc2ccccc2[nH]1,–,-3% (inactive),1 (inactive),1.09 (inactive),0.557,7820,7150,inactive,-0.675 (inactive),–,–
COc1cc(C(O)CO)ccc1O (stereo not given),–,-1% (inactive),1 (inactive),0.99 (inactive),1.37,9940,10000,inactive,0.42 (inactive),–,–
OCC1O[C@H]([S-])[C@@H](O)C(O)[C@@H]1O.[Au+] (stereo not given in full),–,36% (inactive),1 (inactive),0.895 (inactive),0.924,6430,7180,inactive,-1.29 (inactive),–,–
COc1ccc(/C=C2\COc3ccc(C)cc3C2=O)cc1O,–,1% (inactive),1 (inactive),1.16 (inactive),2.59,3090,2660,inactive,-1.36 (inactive),–,–
Nc1nc2c(ncn2[C@@H]2O[C@H](CO)[C@@H](O)[C@@H]2O)c(=O)[nH]1,–,-2% (inactive),1 (inactive),0.934 (inactive),1.54,8710,9330,inactive,4.94 (active),–,–
O=C1NCc2c1c1c3ccccc3[nH]c1c1[nH]c3ccccc3c21,–,-1% (inactive),1 (inactive),1.15 (inactive),0.688,1560,1350,inactive,-0.89 (inactive),–,–
CN1Cc2sccc2C(c2ccc(O)c(O)c2)C1 (stereo not given),–,-3% (inactive),1 (inactive),1.06 (inactive),2.13,10300,9720,inactive,-1.25 (inactive),–,–
Oc1ccc(/C=C/c2ccc(/C=C/c3ccc(O)cc3)c(Br)c2)cc1,–,-3% (inactive),1 (inactive),1.33 (inactive),1.11,3040,2280,inactive,0.44 (inactive),–,–
Nc1ccc(-c2ccc3ccccc3n2)cc1,–,-2% (inactive),1 (inactive),1.1 (inactive),1.06,7600,6930,inactive,-1.29 (inactive),–,–
CC(=O)O[C@H]1Cc2ccccc2N(C(N)=O)c2ccccc21,–,-4% (inactive),1 (inactive),0.953 (inactive),1.06,10000,10500,inactive,0.61 (inactive),–,–
CCN(CC)CCNC(=O)c1ccc(NS(C)(=O)=O)cc1,–,-2% (inactive),1.1 (inactive),1.02 (inactive),0.826,10400,10100,inactive,0.325 (inactive),–,–
Cc1cc(Cn2cnc3c2C[C@@H](C(=O)O)N(C(=O)C(c2ccccc2)c2ccccc2)C3)ccc1N,–,0% (inactive),1 (inactive),1.01 (inactive),2.03,10300,10200,inactive,0.405 (inactive),–,–
CC[n+]1c(/C=C/C=C2/N(C)c3ccccc3C2(C)C)sc2ccccc21,–,1% (inactive),0.9 (inactive),1.18 (inactive),0.865,1270,1080,inactive,-1.04 (inactive),–,–
O=C(CCCCCN1CCN(c2ccccc2-c2ccccc2)CC1)NC1CCCc2ccccc21 (stereo not given),–,0% (inactive),1 (inactive),1.17 (inactive),1.11,6130,5250,inactive,-1.38 (inactive),–,–

Compound,period change [1],inhibition [2],fluorescence ratio (interference) [3],"fold change [4, 8]","fold change [4, 9]","cell count [4, 10]","cell count [4, 11]",outcome [5],z-score [6],"z-score ([7]; MELAS cybrid survival, CellTiter-Glo 48 h, stronger effect = higher value)","z-score ([7]; Rieske KO mouse fibroblast survival, CellTiter-Glo 72 h)"
CCOC(=O)C1=C(C)NC(C)=C(C(=O)OCC)C1c1c(F)c(F)c(F)c(F)c1F,–,-5% (inactive),0.9 (inactive),1.11 (inactive),0.622,5220,4680,inactive,-0.415 (inactive),–,–
COc1ccc2c(c1)CCC1C2CC[C@@]2(C)C1CC[C@@H]2NCCCCCCN1C(=O)CCC1=O (stereo not given in full),–,-3% (inactive),1 (inactive),1.08 (inactive),0.876,8060,7440,inactive,-1.29 (inactive),–,–
NC[C@@H]1O[C@H](c2ccccc2)Cc2c1ccc(O)c2O,–,-3% (inactive),0.9 (inactive),0.966 (inactive),1.26,9490,9820,inactive,-1.3 (inactive),–,–
C[C@](Cc1ccc(O)c(O)c1)(NN)C(=O)O,–,-4% (inactive),1 (inactive),0.947 (inactive),1.36,9110,9620,inactive,-1.02 (inactive),–,–
Brc1c(Br)c(Br)c2[nH]cnc2c1Br,–,0% (inactive),1 (inactive),1.11 (inactive),2.37,3750,3380,inactive,-1.17 (inactive),–,–
CC(C)c1cccc(C(C)C)c1N1C(=O)c2ccc(O)cc2C1=O,–,0% (inactive),0.9 (inactive),1.39 (inactive),0.841,1810,1300,inactive,0.3 (inactive),–,–
COc1ccc(-c2cc3ncc(C)n3c(Nc3ncccc3C(N)=O)n2)cc1OC,–,-1% (inactive),1 (inactive),0.944 (inactive),1.3,8700,9220,inactive,0.16 (inactive),–,–
CNCCc1cnc(CCC(c2ccccc2)c2ccccc2)[nH]1,–,-4% (inactive),1 (inactive),1.13 (inactive),0.656,5430,4810,inactive,-0.725 (inactive),–,–
c1ccc2c(c1)CC(N1CCN(c3cccc4c3OCCO4)CC1)C2,–,-2% (inactive),1 (inactive),1.01 (inactive),1.01,8000,7890,inactive,0.255 (inactive),–,–
CCNc1nc2c(ncn2[C@H]2C[C@H](O)[C@@H](CO)O2)c(=O)[nH]1,–,-2% (inactive),1 (inactive),0.97 (inactive),1.78,9970,10300,inactive,-0.005 (inactive),–,–
N[C@H](CCCP(=O)(O)O)C(=O)O,–,-1% (inactive),1.1 (inactive),0.903 (inactive),1.61,9420,10400,inactive,0.08 (inactive),–,–
C=C1C[C@@]23CC[C@H]4[C@@](C)(CCC[C@@]4(C)C(=O)O)[C@@H]2CC[C@]1(O)C3,–,-3% (inactive),1 (inactive),0.931 (inactive),1.06,9720,10400,inactive,0.98 (inactive),–,–
Cc1cc2c(cc1Cl)N(C(=O)Nc1ccc(Oc3cccnc3C)nc1)CC2,–,-2% (inactive),0.9 (inactive),0.93 (inactive),1.1,4820,5180,inactive,-1.26 (inactive),–,–
OC[C@H]1OC(n2cnc3c(N[C@H]4CCC[C@@H]4O)ncnc32)[C@H](O)[C@@H]1O (stereo not given in full),–,-3% (inactive),1 (inactive),1.03 (inactive),1.86,10800,10500,inactive,0.53 (inactive),–,–
Cc1cc(NC2CCCCC2)nc(-n2nc(C)cc2C)n1,–,-5% (inactive),1 (inactive),1.09 (inactive),0.728,9360,8610,inactive,-1.04 (inactive),–,–
CC(=O)/C=C1\C(=O)N(C)c2ccccc21,–,-2% (inactive),0.9 (inactive),0.98 (inactive),1.31,6920,7060,inactive,-1.48 (inactive),–,–
O=c1[nH]c(=S)[nH]c(-c2ccccc2)c1Cc1c(O)ccc2ccccc12,–,0% (inactive),1 (inactive),0.946 (inactive),1.58,8710,9210,inactive,0.53 (inactive),–,–
COc1cc(N)c(Cl)cc1C(=O)OCCN1CCCCC1,–,-5% (inactive),1 (inactive),1.11 (inactive),1.42,10600,9550,inactive,0.695 (inactive),–,–
O=C1/C(=C/c2ccsc2)CC/C1=C\c1cccs1,–,-4% (inactive),1 (inactive),0.99 (inactive),1.31,9920,10000,inactive,1.23 (inactive),–,–
C=C1C[C@@]23CC[C@H]4[C@@](C)(CCC[C@@]4(C)C(=O)OC4OC(CO)C(O)C(O)C4O)[C@@H]2CC[C@]1(OC1OC(CO)C(O)C(O)C1OC1OC(CO)C(O)C(O)C1O)C3 (stereo not given in full),–,-1% (inactive),1 (inactive),1.06 (inactive),0.521,10700,10100,inactive,0.675 (inactive),–,–
O=C(c1ccc(Cl)cc1)N1CCN(c2ccc([N+](=O)[O-])c3ncccc23)CC1,–,0% (inactive),1 (inactive),0.912 (inactive),1.42,6530,7170,inactive,-1 (inactive),–,–
COc1cc2c(cc1OC)CC(=O)N(CCCN(C)CC1Cc3cc(OC)c(OC)cc31)CC2 (stereo not given),–,–,–,0.865 (inactive),1.23,8090,9350,–,–,-0.285 (inactive),0.346
C=CCNc1ncnc2ccc(Br)cc12,–,0% (inactive),1 (inactive),0.949 (inactive),0.896,7410,7810,inactive,-1.29 (inactive),–,–
